From PubChem
Rows were chosen to be rich in hits. Some 4.6% of all compounds tested hit in one or more screens of this group.
D1 ag: agonists of human D1 dopamine receptor; P21728; HEK293 T-REx D1 cells, calcium flux, agonist mode; activation, % at 2 µM; actives 1% (n = 360,000); AID 504660; note: 0% is about no effect
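Tetracycline-induced HEK293 TREx D1 cells, force-coupled to calcium signalling, were dye-loaded with a no-wash calcium kit. Compound was pin-added after a 10 s baseline. Fluorescence was read kinetically at 1 cycle/s for 180 s, with calcium rises flagged as agonism.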
D1 antag: blocks dopamine activation of the human D1 receptor. P21728. HEK293 TREx D1 cells, calcium flux, dopamine EC80; active compounds read low. activity change, negative = inhibition, % at 10 µM. actives 3.2% (n = 360,000). AID 504652; in the data active = activity change below about -30%; note: % is set by controls: 0 for no effect and ±100 for the full control effect
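Cells carrying a force-coupled, tetracycline-inducible human D1 receptor report calcium flux. Each well gets a 10 s baseline, compound with 180 s monitoring, then an EC80 dopamine stimulus with a second 180 s kinetic read.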
TRHR enhancer: TRH receptor (human) allosteric enhancement. P34981. TRHR cells, fluo-8 calcium fluorescence, EC20 TRH enhancement. enhancement, % at 2 µM. actives 0.66% (n = 360,000); in the data active = enhancement above about 30%; note: 0% is about no effect
Target sequence (P34981 whole entry, looked up): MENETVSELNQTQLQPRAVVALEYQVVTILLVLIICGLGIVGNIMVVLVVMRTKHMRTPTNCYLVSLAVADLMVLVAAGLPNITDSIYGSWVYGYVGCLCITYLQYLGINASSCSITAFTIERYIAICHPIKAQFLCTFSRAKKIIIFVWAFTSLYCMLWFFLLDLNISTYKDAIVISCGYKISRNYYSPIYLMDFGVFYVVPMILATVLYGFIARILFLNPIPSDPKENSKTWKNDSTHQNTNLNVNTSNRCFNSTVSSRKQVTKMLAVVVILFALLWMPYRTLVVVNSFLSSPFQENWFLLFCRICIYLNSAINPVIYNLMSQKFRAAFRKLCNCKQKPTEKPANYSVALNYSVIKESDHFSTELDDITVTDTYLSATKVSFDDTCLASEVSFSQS
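Enhancer read-out: after compound pinning and an initial kinetic agonist-mode read, an EC20 of TRH (10 nM final) was injected and fluo-8 calcium signal (Ex 480/Em 530) followed at 1 s/cycle for 100 cycles in TRHR-expressing cells.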
Epigenetic reg: derepresses silenced GFP reporter in murine cells; murine LDR cells, GFP reporter derepression, 30 h; Potency, µM (titrated, usually from 53.9 µM), for inactives: at the highest dose GFP activation, usual class: activators; AID 1865; actives 0.2% (n = 280,000); active = well fitted activation curve with a large enough effect; inconclusive = small, poorly fitted or top-dose-only effect; note: potency is the fitted concentration of half-maximal effect; % of control where 0% means no effect; nearly all actives have a fitted effect of over 60% in size
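Readout is the number of GFP-expressing murine LDR cells, counted by cytometry following washing. Cells were treated with compound for 30 h at 37 C; the stably integrated CMV-GFP locus is normally silent.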
TRHR agonist: agonists of human TRH receptor | P34981 | TRHR cells, calcium flux fluo-8, FDSS agonist mode | activation, % at 2 µM | actives 0.18% (n = 360,000) | AID 493084; note: 0% is about no effect
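TRHR-expressing cells, plated overnight in medium with 10% serum, were loaded with fluo-8 calcium dye at room temperature. After a 10 s baseline, library compound was pin-added and calcium release was recorded kinetically (ex 480/em 530) as agonist response.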
D1 potentiator: potentiators of human D1 dopamine receptor | P21728 | HEK293 TREx D1 cells, calcium flux, dopamine EC20 potentiation | potentiation, % at 10 µM | actives 0.036% (n = 360,000) | AID 504651; in the data active = potentiation above about 30%; note: 0% is about no effect
An asterisk follows results filed as active; ? = inconclusive; nt = not tested or not shown; ! = not active in a repeat; [ ] = another dose, or the depositor's remark. Cut-off read from the data, not from the text of the source, unless noted: active = activation above about 30%; inactive = the rest.

SMILES	D1 ag	D1 antag	TRHR enhancer	Epigenetic reg	TRHR agonist	D1 potentiator
CN(CC/C=C1/c2ccccc2CSc2ccccc21)CCCO	30.8*	-29.7	-5.1	0.0%	3.0	-7.8
Cc1ccc(Nc2nc(C)nc(N)c2S(=O)(=O)c2ccccc2)cc1	0.7	0.8	-1.7	-1.1%	-1.0	-2.6
C[C@@H](O)CNC(C)(C)CC(=O)N[C@@H]1CCc2ccccc2N(Cc2ccc(-c3ccccc3-c3nn[nH]n3)cc2)C1=O	nt	nt	nt	2.5%	nt	nt
C=CCN(C)CC/C=C1\c2ccccc2CSc2ccccc21	-0.1	-7.4	-7.1	-2.0%	2.4	-9.2
O=C1c2c(O)ccc(O)c2C(=O)c2c(NCCNCCO)ccc(NCCNCCO)c21	-1.5	15.2	-0.5	12.6µM*!	0.0	-4.5
O=C(C1CCC1)N1CCc2cc(S(=O)(=O)NCCN3CCN(c4ccccc4F)CC3)ccc21	3.3	-39.1*	0.3	-0.2%	1.9	-10.5
O=C(NCc1ccc(Cl)cc1)C1CCN(c2nn3cc(-c4ccc(F)cc4)nc3s2)CC1	0.8	3.2	-7.1	0.0%	0.7	-0.8
Nc1c(C(=O)Nc2ccccc2F)sc2nc(Cc3ccccc3)cc(C(F)(F)F)c12	17.7	-1.6	8.0	12.6µM*	4.1	1.3
Cn1c2cc(S(C)=O)sc2c2cnn(Cc3ccccc3F)c(=O)c21 (centres undefined)	1.5	-14.3	0.7	nt	-0.8	-4.5
COC(=O)c1ccc(NC(=O)CC2Nc3cc(C)c(C)cc3NC2=O)cc1 (centres undefined)	12.7	-14.9	-1.4	?	3.3	-1.9
S=C(NCc1ccccc1)NCc1ccc(Cl)cc1	6.4	-15.0	-1.5	nt	0.1	0.4
O=C(c1ccc(NC2=NC3CS(=O)(=O)CC3S2)cc1)N1CCN(c2ccccc2)CC1 (centres undefined)	1.7	0.5	-2.4	nt	0.1	2.9
COc1ccc(-c2cn3nc(SCC(=O)Nc4cc(C)cc(C)c4)ccc3n2)cc1	-0.2	-6.3	-6.1	9.2%	-0.6	-1.9
CCOC(=O)CCN1C(=O)[C@H]2[C@H]3[C@H](O)[C@H](O)C/C(=N/NC(=O)OCC)[C@@H]3CC[C@@H]2C1=O	nt	nt	nt	2.2%[10.1 µM]	nt	nt
COc1ccc([N+](=O)[O-])cc1NC(=O)Nc1ccc(OC)c(OC)c1	-0.7	nt	0.7	0.9%	-0.3	-6.6
CCOc1ccc(Cl)cc1S(=O)(=O)n1nnc2ccccc21	3.1	-38.9*	-2.9	2.0%	-0.2	-2.7
O=C(CN1C(=O)C2C3CCC(C3)C2C1=O)OCC(=O)c1cccc([N+](=O)[O-])c1 (centres undefined)	13.9	-33.4*	-0.9	0.0%	0.2	-6.3
CCOC(=O)c1ccc(NC(=O)CC2Nc3ccccc3NC2=O)cc1 (centres undefined)	0.8	5.8	8.3	1.9%	0.9	-0.3
O=C(NCc1ccccc1)c1ccc(CSc2nc3cccnc3n2Cc2cccc(F)c2)cc1	8.4	-4.9	9.6	-1.2%	0.7	-2.5
O=C(Nc1ccc2nc(SCCOc3ccccc3)sc2c1)c1cccs1	7.3	2.1	-0.8	1.6%	0.8	-1.8
O=C1/C(=C/c2ccncc2)SC(=S)N1Cc1ccccc1	2.0	-8.8	7.7	15.8µM*	-0.1	1.6
CSc1ccc(S(=O)(=O)NCC(=O)OCC(=O)N2CCCCC2C)cc1[N+](=O)[O-] (centres undefined)	1.3	-7.3	-2.1	nt	0.3	1.5
CCc1ccc(OCC(=O)Nc2ccc3c(c2)c2ccccc2n3CC)c(Br)c1	-0.1	-1.7	34.0*	0.4%	-0.1	-3.0
Cc1ccc2[nH]c(C)c(/C=C/c3cc[n+](C)cc3)c2c1	-0.9	6.7	-0.6	nt	-0.8	-2.8
O=C(CCN1C(=O)C2C3CCC(C3)C2C1=O)OCC(=O)c1cccc([N+](=O)[O-])c1 (centres undefined)	2.9	-5.6	2.1	0.0%	0.5	5.0
SMILES	D1 ag	D1 antag	TRHR enhancer	Epigenetic reg	TRHR agonist	D1 potentiator
CCOc1ccccc1CNC(=O)c1oc2c(c1C)-c1[nH]ncc1CC2	5.0	11.3	11.0	-1.9%	-0.5	-1.4
CCSc1nnc(NC(=O)Cc2ccc(OC)c(OC)c2)s1	1.6	-33.1*	-5.2	-1.2%	-0.5	-8.8
O=C(NCc1ccccc1CN1CCCC1)c1ccc(Cl)c(S(=O)(=O)N2CCCC2)c1	12.1	-51.1*	-1.7	nt	-0.2	-7.7
CC(=O)c1ccc(NC(=O)CSc2nnc3c(n2)[nH]c2ccccc23)cc1	2.7	-36.7*	-8.0	?	-0.1	-8.8
CCOC(=O)Cc1cc(-c2ccc(F)cc2)nc2ccc3ccccc3c12	8.5	-56.6*	1.2	0.0%	0.6	-10.6
CCN1C(=S)SC(=O)C1=C1C=C(C)N(CCO)C(C)=C1	33.7*	-0.1	-0.7	14.1µM*	16.6	-2.5
Cc1cc(/C=C2/NC(=O)N(Cc3ccccc3F)C2=O)c(C)n1-c1ccccn1	2.1	-42.7*	2.5	-4.8%	-0.2	-3.5
Cc1ccc(Cn2c(CNS(=O)(=O)c3cccc([N+](=O)[O-])c3)nc3cccnc32)cc1	1.5	7.1	-1.8	1.1%	-0.5	-3.8
Cc1ccc(C)c(NC(=O)Cn2nc(-c3ccccc3)nc2-c2ccccc2)c1	-1.0	-33.2*	6.9	-3.2%	0.3	-1.3
CN(C(=O)Cn1c(=O)n(CCC(=O)NCc2ccc3c(c2)OCO3)c(=O)c2sccc21)c1ccccc1	-1.7	0.3	7.8	0.0%	0.0	3.1
O=C(CCc1[nH]c2ccccc2c1Sc1ccccc1)NCCO	47.6*	5.6	0.4	1.0%	-1.0	-6.6
Cc1ccc(SCc2nc(-c3ccc(C(=O)NCc4ccc(Cl)cc4)cc3)oc2C)cc1	2.3	-83.7*	-10.4	1.8%	0.1	-3.0
COc1ccc(NC(=O)c2ccco2)cc1NC(=O)C(C)(C)Oc1ccc(Cl)cc1	8.7	-10.6	6.2	?	-1.6	-4.5
COc1ccc(OC)c(NC(=O)N2CCCC(C)C2)c1 (centres undefined)	0.0	-7.3	-5.7	0.6%	0.2	4.5
Cc1ccc(N2C(=O)C(CC(=O)Nc3ccc(F)cc3)N(CCC3=CCCCC3)C2=O)cc1 (centres undefined)	1.4	-1.7	2.6	-3.3%	1.5	0.2
CCCCCC(=O)N1CC2(CC(c3cccc(NC(=O)CC(c4ccccc4)c4ccccc4)c3)=NO2)C[C@@H]1C(N)=O (some centres undefined)	9.3	-47.1*	-3.0	-1.2%	0.7	-4.0
Cc1ccc(C)c(N(C)C(=O)C2CCN(S(=O)(=O)c3cccc4nsnc34)CC2)c1	-1.8	-6.2	-12.6	-1.4%	-0.4	0.8
Cc1cccc(CNC(=O)C2CCN(c3nc4ccc(Cl)cc4[nH]3)CC2)c1	42.3*	11.3	-2.3	-1.2%	-0.8	-0.7
COc1cc(-c2nc(C(N)=O)c3c(n2)n(-c2cccc(C)c2)c(=O)n3C)cc(OC)c1OC	1.4	14.0	-2.5	-0.6%	0.2	-0.4
O=C(NCCCN1CCOCC1)c1ccc(CS(=O)(=O)Cc2ccccc2Cl)o1	1.6	-44.8*	-0.6	-1.8%	-1.0	1.3
CCCCn1c(=N)n(CCCOc2ccc(F)cc2)c2ccccc21	79.1*	-4.7	4.1	1.9%	-0.6	-7.0
